Results on 18 molecules are retold here after PubChem BioAssay (EPA / NIEHS).

Results filed as inconclusive are left out. The source made the active and inactive calls. The calls were made as follows: active = hit-call score of the fitted dose curve at least 0.9, where 1 is the maximum; inconclusive = response in the unintended direction; inactive = score below 0.9.

Experiment [1] concerns frog Estrogen Receptor (ESR1), gene 398734. The experiment can be described thus: ATG_frER1_XSP1: Attagene TRANS-FACTORIAL Multi-Species (XSP1) HepG2 Assay for frog Estrogen Receptor (ESR1) (AID 2283777). In short, it runs like this: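 Read-out: fluorescent reporter mRNA via RT-PCR, HpaI digestion and capillary electrophoresis, after 24 h chemical exposure of transiently transfected human HepG2 cells expressing exogenous NR-Gal4 chimeras. DMSO served as baseline for positive-direction fitting.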

The target of experiment [2] is chicken Estrogen Receptor (ESR1), ESR1 (gene 396099) (UniProt P06212). The experiment can be described thus: ATG_chERa_XSP1: Attagene TRANS-FACTORIAL Multi-Species (XSP1) HepG2 Assay for chicken Estrogen Receptor (ESR1) (AID 2283779). In short, it runs like this:
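HepG2 cells transiently transfected with multiplexed GAL4-UAS reporter units expressing chimeric NR-Gal4 proteins; 3 nM 6-alpha-fluorotestosterone present. Reporter mRNA measured 24 h after dosing by RT-PCR, FAM labelling, HpaI digest and capillary electrophoresis; gain of signal versus DMSO.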

Experiment [3] has as its system turtle Estrogen Receptor (ESR1), gene 101933533. The experiment can be described thus: ATG_trERa_XSP1: Attagene TRANS-FACTORIAL Multi-Species (XSP1) HepG2 Assay for turtle Estrogen Receptor (ESR1) (AID 2283781). In a few lines: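 HepG2 cells transiently transfected with GAL4-UAS reporter units and chimeric NR-Gal4 constructs, dosed for 24 h with 3 nM 6-alpha-fluorotestosterone present. Reporter mRNA was quantified by RT-PCR, fluorescent labelling and capillary electrophoresis, with gain of signal fitted relative to DMSO.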

The target in experiment [4] is Estrogen receptor beta (Homo sapiens) (UniProt Q92731). The experiment can be described thus: ATG_hERb_XSP1: Attagene TRANS-FACTORIAL Multi-Species (XSP1) HepG2 Assay for human Estrogen Receptor (ESR2) (AID 2283788). In short, it runs like this:
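Read-out: reporter mRNA induction by RT-PCR, HpaI digestion and capillary electrophoresis fluorescence, fitted in positive direction relative to DMSO baseline. Human liver HepG2 cells expressing ERβ-Gal4 fusion, dosed 24 h, medium containing 3 nM 6-alpha-fluorotestosterone.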

A short description of experiment [5]: ATG_M_06_XSP1: Attagene TRANS-FACTORIAL Multi-Species (XSP1) HepG2 Assay for M06 Transcription Factor (Internal Marker) (AID 2283790). In a few lines:
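Transfected HepG2 multi-reporter system treated 24 h in the presence of 3 nM 6-alpha-fluorotestosterone. The M06 internal marker transcript was quantified by RT-PCR with capillary electrophoresis as a background control, and gain of signal was scored versus DMSO.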

A short description of experiment [6]: ATG_M_61_XSP1: Attagene TRANS-FACTORIAL Multi-Species (XSP1) HepG2 Assay for M61 Transcription Factor (Internal Marker) (AID 2283797). In short, it runs like this: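 HepG2 cells transiently transfected with multiplexed GAL4-driven reporter units, dosed 24 h with 3 nM 6-alpha-fluorotestosterone present. Reporter mRNA quantified by RT-PCR, 6-FAM labelling, HpaI digestion and capillary electrophoresis; internal-marker background control, gain of signal versus DMSO.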

In experiment [7] the target is Peroxisome proliferator-activated receptor gamma (Homo sapiens) (UniProt P37231). The experiment can be described thus: ATG_hPPARg_XSP1: Attagene TRANS-FACTORIAL Multi-Species (XSP1) HepG2 Assay for human Peroxisome Proliferator-activated Receptor gamma (PPARg) (AID 2283800). In short, it runs like this:
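HepG2 cells transiently transfected with GAL4-UAS reporter units carrying chimeric NR-Gal4 proteins; 3 nM 6-alpha-fluorotestosterone present. After 24 h dosing, reporter mRNA quantified by RT-PCR and capillary electrophoresis; gain of signal relative to DMSO.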

Experiment [8] addresses mouse Peroxisome Proliferator-activated Receptor gamma (PPARg), Pparg (gene 19016) (UniProt P37238). The experiment can be described thus: ATG_mPPARg_XSP1: Attagene TRANS-FACTORIAL Multi-Species (XSP1) HepG2 Assay for mouse Peroxisome Proliferator-activated Receptor gamma (PPARg) (AID 2283802). In short, it runs like this: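 HepG2 cells transiently transfected with GAL4-UAS reporter units driven by mouse PPARg–GAL4 chimera; 3 nM 6-alpha-fluorotestosterone present. After 24 h dosing, reporter mRNA quantified by RT-PCR, fluorescent labelling and capillary electrophoresis; gain of signal versus DMSO.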

Experiment [9] concerns the target Nuclear receptor subfamily 1 group I member 2 (Mus musculus) (UniProt O54915). The experiment can be described thus: ATG_mPXR_XSP1: Attagene TRANS-FACTORIAL Multi-Species (XSP1) HepG2 Assay for mouse Pregnane X Receptor (PXR) (AID 2283803). In a few lines:
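Transiently transfected HepG2 cells expressing a receptor-Gal4 chimera drive a GAL4-UAS reporter; 3 nM 6-alpha-fluorotestosterone included. Reporter mRNA read 24 h post-dose by RT-PCR and capillary electrophoresis; gain of signal relative to DMSO.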

Experiment [10] deals with frog Thyroid hormone Receptor alpha (TRa), thra-a (gene 397942) (UniProt P15204). The experiment can be described thus: ATG_frTRa_XSP1: Attagene TRANS-FACTORIAL Multi-Species (XSP1) HepG2 Assay for frog Thyroid hormone Receptor alpha (TRa) (AID 2283804). In a few lines: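 HepG2 cells transiently transfected with frog TRa-GAL4 chimeric reporter units, dosed 24 hr with 3 nM 6-alpha-fluorotestosterone present; reporter mRNA quantified by RT-PCR, fluorescent labelling and capillary electrophoresis, gain of signal versus DMSO.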

Experiment [11] relates to turtle Thyroid Hormone Receptor, alpha (TRa), gene 101949057. The experiment can be described thus: ATG_trTRa_XSP1: Attagene TRANS-FACTORIAL Multi-Species (XSP1) HepG2 Assay for turtle Thyroid Hormone Receptor, alpha (TRa) (AID 2283806). In short, it runs like this: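 HepG2 cells transiently transfected with GAL4-UAS reporter units and chimeric receptor-Gal4 constructs, with 3 nM 6-alpha-fluorotestosterone present. Reporter mRNA was quantified 24 h after dosing by RT-PCR, 6-FAM labelling and capillary electrophoresis; gain of signal versus DMSO.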

The target of experiment [12] is zebrafish Thyroid Hormone Receptor alpha (TRa), thraa (gene 30670) (UniProt Q98867). The experiment can be described thus: ATG_zfTRa_XSP1: Attagene TRANS-FACTORIAL Multi-Species (XSP1) HepG2 Assay for zebrafish Thyroid Hormone Receptor alpha (TRa) (AID 2283807). In short, it runs like this: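 HepG2 cells transiently transfected with GAL4-UAS reporter units including a zebrafish TRa–Gal4 chimera, dosed 24 h with 3 nM 6-alpha-fluorotestosterone present. Reporter mRNA quantified by RT-PCR and capillary electrophoresis; gain versus DMSO.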

Experiment [13] in a line: ACEA_ER_AUC_viability: ACEA Biosciences xCELLigence Real-Time Cell Analysis on Estrogen Receptor Agonism for Viability (AID 2283782).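 Also: continuous compound exposure with impedance area under curve over 80 h; hit means loss of impedance signal meaning reduced cell growth or viability.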 In short, it runs like this: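 T-47D human breast cells in phenol red-free RPMI1640 with 10% charcoal-stripped FBS were dosed with an 8-point 1:4 dilution series from 100 uM top final concentration, in duplicate. Impedance-based growth was followed for 80 h; AUC analysed versus DMSO.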

Experiment [14] can be described thus: STM_H9_NormalizedViability: Cytotoxicity Assessment at 120 hours in the Stemina devTOX quickPredict H9 human embryonic stem cell (hESC)-based Assay (AID 2283784). In a few lines: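 Undifferentiated H9 hESCs kept pluripotent were exposed to compound, with media and chemical replaced every 24h. CellTiter-Fluor protease-substrate fluorescence was background-corrected and normalized per plate to the 0.1% DMSO vehicle; signal loss indicates reduced viability.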

Experiment [15] has as its target AR (gene 367) (UniProt P10275). The experiment can be described thus: ACEA_AR_agonist_80hr: ACEA Biosciences xCELLigence Real-Time Cell Analysis on Androgen Receptor Agonism for Proliferation (AID 2283783).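 Also: hits increase impedance growth signal above DMSO baseline.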 In short, it runs like this:
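22Rv1 human prostate cancer cells were seeded after preconditioning in assay medium and monitored overnight, then dosed in an eight-point 1:4 dilution series from 100 uM (≤0.5% DMSO). Impedance-based growth was read at 80 h, gain-of-signal versus DMSO.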

The target in experiment [16] is AR (gene 367) (UniProt P10275). The experiment can be described thus: ACEA_AR_antagonist_80hr: ACEA Biosciences xCELLigence Real-Time Cell Analysis on Androgen Receptor Antagonism for Proliferation (AID 2283787).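 Also: hits lower the impedance growth signal relative to DMSO.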 In a few lines:
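Impedance readout (RT-CES), 80 h post-dose; loss-of-signal vs DMSO baseline. 22Rv1 cells in assay medium. Compounds: 8-pt 1:4 series, max 100 uM final, up to 0.5% DMSO; n = 2.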

AR (gene 367), sequence (P10275 whole entry, looked up): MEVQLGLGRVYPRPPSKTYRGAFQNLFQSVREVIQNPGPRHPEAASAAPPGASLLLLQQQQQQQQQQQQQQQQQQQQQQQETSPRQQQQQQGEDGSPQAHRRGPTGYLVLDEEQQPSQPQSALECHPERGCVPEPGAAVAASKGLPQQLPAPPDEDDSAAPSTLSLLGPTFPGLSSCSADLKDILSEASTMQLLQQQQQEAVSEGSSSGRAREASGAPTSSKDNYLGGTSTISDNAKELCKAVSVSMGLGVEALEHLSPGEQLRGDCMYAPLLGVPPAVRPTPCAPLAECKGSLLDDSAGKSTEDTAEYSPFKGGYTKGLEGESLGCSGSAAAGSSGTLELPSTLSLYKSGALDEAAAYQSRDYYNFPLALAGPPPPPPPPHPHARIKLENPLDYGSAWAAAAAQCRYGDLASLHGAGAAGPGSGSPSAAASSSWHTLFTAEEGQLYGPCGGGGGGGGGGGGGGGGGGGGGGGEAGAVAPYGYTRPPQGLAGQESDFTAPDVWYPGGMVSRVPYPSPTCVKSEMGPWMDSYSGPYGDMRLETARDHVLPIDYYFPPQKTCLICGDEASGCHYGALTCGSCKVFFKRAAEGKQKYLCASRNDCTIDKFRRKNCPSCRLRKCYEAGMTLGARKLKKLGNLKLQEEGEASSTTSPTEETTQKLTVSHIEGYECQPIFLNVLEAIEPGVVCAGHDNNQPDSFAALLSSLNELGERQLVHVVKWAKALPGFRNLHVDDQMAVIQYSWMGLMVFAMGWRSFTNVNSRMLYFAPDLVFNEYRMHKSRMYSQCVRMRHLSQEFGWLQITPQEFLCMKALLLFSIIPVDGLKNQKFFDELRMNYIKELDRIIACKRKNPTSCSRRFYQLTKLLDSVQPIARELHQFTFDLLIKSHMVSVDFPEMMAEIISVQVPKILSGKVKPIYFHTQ
zebrafish Thyroid Hormone Receptor alpha (TRa), thraa (gene 30670), sequence (Q98867 whole entry, looked up, the tested form may be a part): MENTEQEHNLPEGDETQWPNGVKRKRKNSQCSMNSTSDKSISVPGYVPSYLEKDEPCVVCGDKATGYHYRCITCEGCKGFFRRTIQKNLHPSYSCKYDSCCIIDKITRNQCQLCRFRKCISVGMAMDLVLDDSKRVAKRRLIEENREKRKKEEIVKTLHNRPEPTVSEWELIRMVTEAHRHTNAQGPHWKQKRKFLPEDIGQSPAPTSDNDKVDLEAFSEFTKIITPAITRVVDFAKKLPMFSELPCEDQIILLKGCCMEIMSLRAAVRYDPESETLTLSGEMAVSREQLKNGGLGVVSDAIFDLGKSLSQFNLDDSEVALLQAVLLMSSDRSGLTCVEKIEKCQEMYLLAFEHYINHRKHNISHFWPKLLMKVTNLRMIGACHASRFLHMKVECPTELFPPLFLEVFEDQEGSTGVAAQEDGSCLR
Nuclear receptor subfamily 1 group I member 2 (Mus musculus), sequence (O54915 whole entry, looked up, the tested form may be a part): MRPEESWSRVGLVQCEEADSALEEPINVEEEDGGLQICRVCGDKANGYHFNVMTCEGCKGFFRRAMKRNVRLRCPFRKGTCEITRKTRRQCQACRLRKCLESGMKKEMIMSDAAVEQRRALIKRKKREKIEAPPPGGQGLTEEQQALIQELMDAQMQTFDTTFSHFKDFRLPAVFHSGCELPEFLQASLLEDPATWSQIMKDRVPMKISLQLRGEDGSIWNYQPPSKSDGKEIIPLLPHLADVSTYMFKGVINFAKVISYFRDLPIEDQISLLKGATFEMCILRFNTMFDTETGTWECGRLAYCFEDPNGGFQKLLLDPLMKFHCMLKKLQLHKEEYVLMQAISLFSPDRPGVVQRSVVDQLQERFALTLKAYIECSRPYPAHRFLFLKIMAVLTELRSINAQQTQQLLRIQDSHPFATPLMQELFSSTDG
Peroxisome proliferator-activated receptor gamma (Homo sapiens), sequence (P37231 whole entry, looked up, the tested form may be a part): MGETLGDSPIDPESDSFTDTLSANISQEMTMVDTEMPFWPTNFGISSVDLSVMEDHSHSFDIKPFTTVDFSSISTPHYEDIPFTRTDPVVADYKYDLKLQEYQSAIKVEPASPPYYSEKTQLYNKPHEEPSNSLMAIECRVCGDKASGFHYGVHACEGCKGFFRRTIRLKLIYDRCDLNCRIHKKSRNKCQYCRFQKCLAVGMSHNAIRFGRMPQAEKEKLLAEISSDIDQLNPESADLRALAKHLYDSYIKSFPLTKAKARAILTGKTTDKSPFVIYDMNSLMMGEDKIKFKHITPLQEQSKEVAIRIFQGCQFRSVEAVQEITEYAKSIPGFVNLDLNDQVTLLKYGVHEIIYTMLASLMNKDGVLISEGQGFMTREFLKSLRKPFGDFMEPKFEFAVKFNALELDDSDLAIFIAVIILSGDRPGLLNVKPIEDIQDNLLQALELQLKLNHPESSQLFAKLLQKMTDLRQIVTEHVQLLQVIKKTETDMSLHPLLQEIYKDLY
frog Thyroid hormone Receptor alpha (TRa), thra-a (gene 397942), sequence (P15204 whole entry, looked up, the tested form may be a part): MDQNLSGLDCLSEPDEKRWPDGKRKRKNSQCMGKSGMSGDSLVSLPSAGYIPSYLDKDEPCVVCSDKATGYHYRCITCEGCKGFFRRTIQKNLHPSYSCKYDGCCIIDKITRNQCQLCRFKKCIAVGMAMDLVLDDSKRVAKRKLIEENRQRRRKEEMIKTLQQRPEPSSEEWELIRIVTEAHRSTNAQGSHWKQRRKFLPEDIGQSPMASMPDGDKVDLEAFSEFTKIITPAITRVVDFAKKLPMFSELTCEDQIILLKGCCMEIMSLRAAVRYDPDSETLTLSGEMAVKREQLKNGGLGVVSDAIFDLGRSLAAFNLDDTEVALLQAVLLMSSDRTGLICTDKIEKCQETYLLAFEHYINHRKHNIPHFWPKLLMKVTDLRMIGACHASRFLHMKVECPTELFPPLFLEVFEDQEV
chicken Estrogen Receptor (ESR1), ESR1 (gene 396099), sequence (P06212 whole entry, looked up, the tested form may be a part): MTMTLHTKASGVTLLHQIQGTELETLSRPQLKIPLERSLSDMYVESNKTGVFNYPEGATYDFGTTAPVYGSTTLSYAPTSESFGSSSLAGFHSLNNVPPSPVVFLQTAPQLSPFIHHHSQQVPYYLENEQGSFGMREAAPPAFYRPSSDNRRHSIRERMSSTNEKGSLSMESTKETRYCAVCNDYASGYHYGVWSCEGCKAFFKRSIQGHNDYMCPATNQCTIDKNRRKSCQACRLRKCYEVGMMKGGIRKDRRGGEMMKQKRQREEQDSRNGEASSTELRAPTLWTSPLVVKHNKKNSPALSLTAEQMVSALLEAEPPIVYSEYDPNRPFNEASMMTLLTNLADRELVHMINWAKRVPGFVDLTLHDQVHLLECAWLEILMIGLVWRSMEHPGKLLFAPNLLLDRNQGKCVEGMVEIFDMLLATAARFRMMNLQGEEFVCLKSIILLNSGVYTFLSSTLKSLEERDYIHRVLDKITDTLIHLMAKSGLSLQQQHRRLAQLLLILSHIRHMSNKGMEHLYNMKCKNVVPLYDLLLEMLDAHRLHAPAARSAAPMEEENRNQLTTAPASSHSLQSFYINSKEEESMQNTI
mouse Peroxisome Proliferator-activated Receptor gamma (PPARg), Pparg (gene 19016), sequence (P37238 whole entry, looked up, the tested form may be a part): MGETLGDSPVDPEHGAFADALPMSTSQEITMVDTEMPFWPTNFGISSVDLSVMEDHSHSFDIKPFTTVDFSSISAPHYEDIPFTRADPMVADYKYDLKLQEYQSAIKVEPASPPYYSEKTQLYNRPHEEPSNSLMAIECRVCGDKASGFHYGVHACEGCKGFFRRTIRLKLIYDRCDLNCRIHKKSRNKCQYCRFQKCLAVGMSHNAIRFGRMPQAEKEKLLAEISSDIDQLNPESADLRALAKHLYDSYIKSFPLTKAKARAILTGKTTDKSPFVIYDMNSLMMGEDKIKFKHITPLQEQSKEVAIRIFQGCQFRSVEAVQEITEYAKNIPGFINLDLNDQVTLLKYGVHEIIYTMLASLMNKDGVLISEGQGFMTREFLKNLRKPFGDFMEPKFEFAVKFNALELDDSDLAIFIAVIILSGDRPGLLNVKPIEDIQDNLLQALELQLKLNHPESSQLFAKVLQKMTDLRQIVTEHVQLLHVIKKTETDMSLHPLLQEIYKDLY
Estrogen receptor beta (Homo sapiens), sequence (Q92731 whole entry, looked up, the tested form may be a part): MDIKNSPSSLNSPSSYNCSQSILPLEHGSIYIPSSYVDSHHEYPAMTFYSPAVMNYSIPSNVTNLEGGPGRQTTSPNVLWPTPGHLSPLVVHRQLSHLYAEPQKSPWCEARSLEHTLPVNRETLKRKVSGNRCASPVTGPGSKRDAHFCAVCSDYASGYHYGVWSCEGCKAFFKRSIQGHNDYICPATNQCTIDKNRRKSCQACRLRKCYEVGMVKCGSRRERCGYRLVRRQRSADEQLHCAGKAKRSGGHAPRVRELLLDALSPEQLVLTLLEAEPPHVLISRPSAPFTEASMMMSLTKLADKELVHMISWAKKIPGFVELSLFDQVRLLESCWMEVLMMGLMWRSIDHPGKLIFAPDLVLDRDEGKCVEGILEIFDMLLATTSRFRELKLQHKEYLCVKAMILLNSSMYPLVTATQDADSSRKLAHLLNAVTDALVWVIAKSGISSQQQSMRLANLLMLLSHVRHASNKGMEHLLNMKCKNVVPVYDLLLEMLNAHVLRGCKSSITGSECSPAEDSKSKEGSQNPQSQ

In the case of `CC(=O)O[C@]1(C(C)=O)CC[C@H]2[C@@H]3C=C(Cl)C4=CC(=O)[C@@H]5C[C@@H]5[C@]4(C)[C@H]3CC[C@@]21C`, the AC50 (in general, the midpoint of the concentration-response curve, whichever way the signal moves) was 4.61 µM (active) in experiment [1]; 5.26 µM (active) in experiment [2]; 3.25 µM (active) in experiment [3]; 8.21 µM (active) in experiment [4]; 20.2 µM (active) in experiment [8]; 0.347 µM (active) in experiment [9]. Moreover, the molecule was classed as inactive in experiment [5], in experiment [6], in experiment [7], in experiment [10], in [11] and in experiment [12].

Take `CCCCCCCCCCCCCCCCO`: the molecule was classed as inactive in experiment [13] and in experiment [14].

As for `O=C1OC(c2ccc(O)cc2)(c2ccc(O)cc2)c2ccccc21`, the results for the AC50 in experiment [13] and in experiment [16] were 92 µM (active) and 20.6 µM (active), respectively. In addition, the molecule was classed as inactive in [15] and in [14].

On to `CC(=O)CC(c1ccccc1)c1c(O)c2ccccc2oc1=O` (stereo not drawn), for which the result in [13] and in experiment [14] was inactive.

`COC(=O)[C@H]1[C@H]2C[C@@H]3c4[nH]c5cc(OC)ccc5c4CCN3C[C@H]2C[C@@H](OC(=O)c2cc(OC)c(OC)c(OC)c2)[C@@H]1OC`: the AC50 in [13] is 60.5 µM (active). In [14], the result was inactive.

Consider `CN(C)CCCN1c2ccccc2Sc2ccc(Cl)cc21`, for which the values for the AC50 in [13] and in [14] were 13.1 µM (active) and 3.22 µM (active), respectively.

As for `CCCCCCCCCC[N+](C)(C)[O-]`, the result in [14] and in experiment [16] was inactive.

On to `CC(C)COC(=O)CCCCC(=O)OCC(C)C`, for which the molecule was classed as inactive in experiment [13].

`O=C(O)c1cccnc1`: the molecule was called inactive in experiment [13] and in experiment [14].

In the case of `NC(=Nc1ccccc1)Nc1ccccc1`, the half-maximal activity concentration (AC50) in experiment [13] is 1.79 µM (active). In addition, the outcome in experiment [14] was inactive.

On to `O=Cc1ccccc1C=O`, for which the outcome in experiment [13] was inactive. Besides, the AC50 in experiment [16] was 83 µM (active).

`CCc1nc(N)nc(N)c1-c1ccc(Cl)cc1`: the AC50 in experiment [14] was 33.9 µM (active).

`CC1(C)C(=O)NC(=O)N1CO`: the molecule was classed as inactive in experiment [13].

In the case of `NCCOCCOCCN`, the outcome in experiment [16] was inactive.

In the case of `CSc1ccc(Oc2ccc(S(N)(=O)=O)cc2CN(C)C)cc1C`, the AC50 in experiment [13] was 50 µM (active); in experiment [16] it was 62.4 µM (active).

As for `Cc1ccc(-c2cc(C(F)(F)F)nn2-c2ccc(S(N)(=O)=O)cc2)cc1`, the AC50 was 90.7 µM (active) in [13] and 12.7 µM (active) in experiment [16].

For `N[C@@H](Cc1c[nH]c2ccccc12)C(=O)O`, the call in experiment [13] and in experiment [14] was inactive.

As to `Oc1ccccc1O`, the AC50 in [13] is 90.5 µM (active).
